In ChEMBL document CHEMBL3988442, “University of Dundee, Small-Polar-MMV Screening Library” (2021):
The whole screen tested about 48,000 compounds, of which about 13,000 (27%) showed an effect of 50% or more. The list shows a part of the results.

Each compound was assayed on Wolbachia pipientis (assay: Anti-Wolbachia Cell-Based Screen). Conditions: 5 µM.
Type: functional
Parameters: scale not given: in the data most compounds retested in dose-response had high values
`CCc1nnc2n1CCN(C(=O)c1cnc3c(cnn3C(C)C)c1)C2` was tested, and the “Percent Effect” value was -2.522%.
With `CCc1ccc(C(=O)NCc2cccc(S(=O)(=O)NC)c2)o1` the “Percent Effect” value was 104.9%.
`COCC(=O)N1C[C@H]2CCC[C@@]2(COC)C1` was tested, and the “Percent Effect” value was 91.12%.
In the case of `COCCNC(=O)NC(c1ccccc1)c1ccccc1OC` (centres undefined), the “Percent Effect” value is reported as 3.321%.
`O=C(COc1cccc(F)c1)N1C[C@@H](CN2CCCC2)C[C@H](CO)C1` was tested, and the “Percent Effect” value was -0.02776%.
`CCc1nc(CC)n(CC(=O)N(C)CC(F)(F)F)n1` was tested, and the “Percent Effect” value was 0.1098%.
`COc1cccnc1NC(=O)COc1ccc(F)cc1F` was tested, and the “Percent Effect” value was 10.02%.
`CCNC(=O)N1CCC(NC(=O)NCCc2cccc(C)c2)C1` (centres undefined) was tested, and the “Percent Effect” value was -4.75%.
For `CCc1nc(CNC(C)c2cccc(N3CCCC3=O)c2)cs1.Cl` (centres undefined), the “Percent Effect” value was 4.92%.
`CC(=O)Nc1sc2c(c1C(=O)O)CCc1ccccc1-2` was tested, and the “Percent Effect” value was 112.1%.
In the case of `CN(Cc1cccs1)C(=O)CNC1CCc2ncnn2C1` (centres undefined), the “Percent Effect” value is reported as -0.9071%.
With `CC(C)c1nc(CN2CCCC2CN2CCCC2)cs1` (centres undefined) the “Percent Effect” value was 11.4%.
For `O=C(c1ccc(NCc2ccco2)nc1)N1CCc2ccccc21`, the “Percent Effect” value was 16.32%.
In the case of `CCn1ccnc1CNCC1CCN(CC(O)c2ccccc2)CC1` (centres undefined), the “Percent Effect” value is reported as -5.873%.
In the case of `CC(C)C1CN(S(C)(=O)=O)CCCN1Cc1ccc(F)cc1` (centres undefined), the “Percent Effect” value is reported as 3.687%.
For `CC1CN(C)c2ccccc2CN1C(=O)c1cscn1` (centres undefined), the “Percent Effect” value was -10.99%.
`CCOCC(=O)Nc1cc(-c2cccc(F)c2F)n[nH]1` was tested, and the “Percent Effect” value was 91.5%.
In the case of `Cc1c(C(=O)N2CCC2(C)C)nnn1-c1cccc2cccnc12`, the “Percent Effect” value is reported as 0.9445%.
For `COCC1CN(Cc2ccc(OC)cc2)Cc2nnn(CC3CC3)c21.O=C(O)C(F)(F)F` (centres undefined), the “Percent Effect” value was -5.304%.
In the case of `N#Cc1ccc(C(=O)N2CC(c3nc(-c4ncccn4)no3)C2)cc1`, the “Percent Effect” value is reported as 10.08%.
For `O=C(Nc1cccnc1)[C@H]1C[C@H]2OCC[C@H]2N(C(=O)c2ccsc2)C1.O=C(O)C(F)(F)F`, the “Percent Effect” value was -10.81%.
For `O=C(O)C(F)(F)F.O=C(c1ccncc1)N1CCc2ncnc(C3CC3)c2CC1`, the “Percent Effect” value was -7.83%.
For `Cc1ccc2nc(CNCCCN3CCCC3)cc(O)c2c1`, the “Percent Effect” value was -3.941%.
For `Cn1cc(CN2C[C@@H]3CN(C(=O)c4cccn4C)CCO[C@@H]3C2)cn1`, the “Percent Effect” value was 94.4%.
In the case of `Cc1cc(C)n(C2CN(C(=O)c3cn4ccsc4n3)C2)n1`, the “Percent Effect” value is reported as -20.57%.
In the case of `Cl.O=C(Nc1cccc(F)c1)C1=NOC2(CCNCC2)C1`, the “Percent Effect” value is reported as 1.069%.
For `Cc1cc(NC(=O)CN2CCn3c(nnc3C(C)C)C2)on1`, the “Percent Effect” value was -16.14%.
In the case of `O=C(Cn1cccc2cc(-c3ccc(F)cc3)nc1-2)N1CCC(O)CC1`, the “Percent Effect” value is reported as 121.3%.
For `CCOc1ccc(NC(=O)c2cnc(N3CCCC3)nc2C)cc1`, the “Percent Effect” value was 17.2%.
In the case of `Cn1cnc2c1C(COCc1ccccc1)N(Cc1ccccn1)CC2.O=C(O)C(F)(F)F.O=C(O)C(F)(F)F` (centres undefined), the “Percent Effect” value is reported as 9.45%.
`CCOc1ccc(C2CC(=O)Nc3c2c(=O)nc2sccn32)cc1` (centres undefined) was tested, and the “Percent Effect” value was 17.16%.
In the case of `O=C(NCCSC1CCCC1)c1cc(C2CC2)on1`, the “Percent Effect” value is reported as 6.284%.
For `CSc1ncccc1C(=O)Nc1ccc(Cn2ccccc2=O)cc1`, the “Percent Effect” value was 85.69%.
With `NC(=O)c1csc(N2CCN(Cc3cccc4nsnc34)CC2)n1` the “Percent Effect” value was -1.05%.
For `Cc1nn(CC(C)C)c(N(C)C)c1CNCCC(=O)NC(C)C`, the “Percent Effect” value was -6.967%.
In the case of `CCNC(=O)N1CCC(Nc2nccc(NCC)n2)CC1`, the “Percent Effect” value is reported as -9.692%.
`Cc1cncnc1C1CCN(CC(N)=O)CC1` was tested, and the “Percent Effect” value was 132.7%.
In the case of `CC(C)Cc1cc(CC2(NCc3ccccc3Cl)COC2)no1`, the “Percent Effect” value is reported as -7.466%.
`CCCC1CCCN(C(=O)CNC(=O)c2ccoc2C)CC1` (centres undefined) was tested, and the “Percent Effect” value was 7.571%.
With `Fc1cnc(N2CCCn3c(nnc3Cn3ccnc3)C2)nc1.O=C(O)C(F)(F)F` the “Percent Effect” value was -11.56%.
With `CN(C)c1ncccc1C(=O)N1CCCC1Cn1cccn1` (centres undefined) the “Percent Effect” value was 111.6%.
`CNC(=O)COC1COC2(CCN(Cc3ccncc3F)CC2)C1.O=C(O)C(F)(F)F` (centres undefined) was tested, and the “Percent Effect” value was 109.2%.
In the case of `COCC(=O)Nc1ccc2c(c1)C1(CCOCC1)CN2CCF.O=C(O)C(F)(F)F`, the “Percent Effect” value is reported as 107%.
With `Cn1cnnc1SCc1cc2c(cc1Br)OCO2` the “Percent Effect” value was 98.1%.
In the case of `Cn1nc(Br)nc1Sc1ccccc1NC(=O)C1CC1`, the “Percent Effect” value is reported as 107.9%.
With `Cn1cc(CNc2ncnc3c2CCN(Cc2ccsc2)CC3)cn1` the “Percent Effect” value was 1.057%.
In the case of `CC(C)c1nc(C2CCCN2c2ccnc(C3CCCC3)n2)no1` (centres undefined), the “Percent Effect” value is reported as 0.08889%.
`O=C1NCc2ccccc2CC12CCCN(CCCc1ccccc1)C2` (centres undefined) was tested, and the “Percent Effect” value was 107.4%.
`CN(Cc1ccccc1)C(=O)CN1CCCC1c1cnn(C)c1` (centres undefined) was tested, and the “Percent Effect” value was -36.94%.
In the case of `CO[C@H]1CN(C(C)C)C[C@@H]1NC(=O)c1cc(-c2ccccc2O)n[nH]1`, the “Percent Effect” value is reported as 3.341%.
`CC(C1CC1)N(C)C(=O)CCn1cccn1` (centres undefined) was tested, and the “Percent Effect” value was -12.77%.
With `CN(Cc1ccc(F)cc1C#N)CC(F)(F)F` the “Percent Effect” value was -4.053%.
With `O=C(NC1(C(=O)O)CCCCC1)C1Cc2ccccc2O1` (centres undefined) the “Percent Effect” value was 26.74%.
For `c1cc(-c2nnc([C@H]3CCN(C4CCOCC4)C3)o2)ccn1`, the “Percent Effect” value was -3.579%.
For `CC(=O)N[C@H]1C[C@@H](c2nc(-c3ccc4c(c3)OCO4)no2)N(C)C1`, the “Percent Effect” value was -4.728%.
`CN(C)CC(=O)N1CCCC2(CCC(=O)N(CCc3c[nH]cn3)C2)C1` (centres undefined) was tested, and the “Percent Effect” value was 10.28%.
With `Cc1ccc(CN2CC[C@H]3[C@H]2CC(=O)N3c2ccsc2)o1.O=C(O)C(F)(F)F` the “Percent Effect” value was 12.94%.
For `CCC1(CO)CCCN(C(=O)c2cc(COc3cccc(F)c3)[nH]n2)C1` (centres undefined), the “Percent Effect” value was 87.47%.
`O=C1CN(C(=O)C2CCCCC2)CC(O)CN1Cc1ccco1` (centres undefined) was tested, and the “Percent Effect” value was 88.46%.
